Assay results reported in PubChem BioAssay.
Values joined by “and” are separate entries in the source; they are usually repeats but may differ in a detail not shown here. Identical values can stand only once. Active and inactive are the calls of the source. Unless noted, how the calls were made is not given here.

system: not listed separately; assay: P. berghei load reduction in hepatocytes – cell-based, HepG2, luciferase luminescence, HepG2 viability, primary screen (AID 624349; in the data active means parasite load remaining mostly below about 12%, no sharp cut-off; inactive means mostly above about 10%;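 further: 100% = mean of DMSO negative control wells on the same plate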); conditions: P. berghei liver stage in HepG2, luciferase luminescence, concentration not given here; parasite load remaining: stronger effect = lower value; viability: measured here: HepG2 viability without parasites

Row | SMILES | viability | parasite load remaining
1 | CC(=O)Oc1cc(C(F)(F)F)ccc1C(=O)O | 117% and 74.8% | 140% (inactive) and 78.8% (inactive)
2 | C[N+](C)(C)CCOC(=O)CCC(=O)OCC[N+](C)(C)C | 74.5% | 28% (inactive)
3 | Cc1nc2c([nH]1)c(=O)n(C)c(=O)n2Cc1ccco1 | 184% | 89.1% (inactive)
4 | OCCN1CCN(CC/C=C2/c3ccccc3Sc3ccc(C(F)(F)F)cc32)CC1 | 81% | 69.9% (inactive)
5 | CC(=O)[C@@]1(O)CC[C@H]2[C@@H]3CCC4=CC(=O)CC[C@]4(C)[C@H]3CC[C@@]21C | 66% | 0.96% (inactive)
6 | C(=C\c1ccccc1)/CN1CCN(C(c2ccccc2)c2ccccc2)CC1 | 52.6% and 87.5% | 32.6% (inactive) and 111% (inactive)
7 | CCCCc1ncc(/C=C(\Cc2cccs2)C(=O)O)n1Cc1ccc(C(=O)O)cc1 | 110% | 50.8% (inactive)

system: Hepatitis C virus NS3 helicase; assay: blockers of NS3h binding to ssDNA – biochemical, fluorescence polarization, LOPAC1280 library, primary screen (AID 687035; in the data active means inhibition above about 37%); conditions: Purified HCV NS3 helicase, Cy5-dT15 ssDNA binding fluorescence polarization; stronger effect = higher value; concentration not given here

Row | SMILES | inhibition
8 | COc1ccc(CCN(C)CCCC(C#N)(c2cc(OC)c(OC)c(OC)c2)C(C)C)cc1OC (centres undefined) | -1% (inactive)
9 | N[C@@H](CC(=O)O)C(=O)O | 0% (inactive)
10 | C[C@]12CCC(=O)C=C1CC[C@@H]1[C@@H]2CC[C@@]2(C)[C@H]1CC[C@]2(O)C(=O)CO | 0% (inactive)
11 | O=c1[nH]c(=O)n([C@H]2C[C@H](O)[C@@H](CO)O2)cc1Br | -1% (inactive)
12 | CC1=C(CC(=O)O)c2cc(F)ccc2/C1=C\c1ccc(S(C)(=O)=O)cc1 | -4% (inactive)
13 | CCN1CCc2nc(N)oc2CC1 | -3% (inactive)
14 | NC(=O)c1cn(Cc2c(F)cccc2F)nn1 | -5% (inactive)
15 | CSc1ccc(C(=O)c2[nH]c(=O)[nH]c2C)cc1 | 0% (inactive)
16 | NC(N)=NCCC[C@H](N)C(=O)O | -3% (inactive)
17 | C[N+](C)(C)CCOC(=O)CCC(=O)OCC[N+](C)(C)C | 2% (inactive)
18 | Cc1nc2c([nH]1)c(=O)n(C)c(=O)n2Cc1ccco1 | -1% (inactive)
19 | OCCN1CCN(CC/C=C2/c3ccccc3Sc3ccc(C(F)(F)F)cc32)CC1 | -1% (inactive)
20 | CC(C)(C)c1ccc(C(=O)CCCN2CCC(OC(c3ccccc3)c3ccccc3)CC2)cc1 | 3% (inactive)
21 | Nc1cc(=O)[nH]c(N)n1 | 1% (inactive)
22 | CC(=O)[C@@]1(O)CC[C@H]2[C@@H]3CCC4=CC(=O)CC[C@]4(C)[C@H]3CC[C@@]21C | 0% (inactive)
23 | COC(=O)C1=C(C)NC(C)=C(C(=O)OC(C)(C)CN(C)CCC(c2ccccc2)c2ccccc2)C1c1cccc([N+](=O)[O-])c1 (centres undefined) | 3% (inactive)
24 | CCC(=O)c1ccc2c(c1)N(CCCN(C)C)c1ccccc1S2 | -4% (inactive)
25 | OCCN1CCN(CCCN2c3ccccc3C=Cc3ccccc32)CC1 | -5% (inactive)
26 | CCNC(=O)N1CCN(CCCC(c2ccc(F)cc2)c2ccc(F)cc2)CC1 | -1% (inactive)
27 | C(=C\c1ccccc1)/CN1CCN(C(c2ccccc2)c2ccccc2)CC1 | 1% (inactive)
28 | COC(=O)[C@@H](N)Cc1ccc(O)c(O)c1 | -2% (inactive)
29 | O=C(O)CN(CCOCCOCCN(CC(=O)O)CC(=O)O)CC(=O)O | -1% (inactive)
30 | O=C(O)CP(=O)(O)O | -3% (inactive)
31 | N[C@@H](COP(=O)(O)O)C(=O)O | -1% (inactive)
32 | CCN(CC)CCCN(c1ccccc1)C1Cc2ccccc2C1 | -1% (inactive)

system: not listed separately; assay: compounds altering Cy5-DNA-NS3h complex signal – biochemical, LOPAC1280, artefact control for HCV NS3 helicase inhibitor project (AID 687037); conditions: Cy5-DNA-NS3h complex fluorescence interference counterscreen

Row | SMILES | fluorescence ratio (interference)
33 | COc1ccc(CCN(C)CCCC(C#N)(c2cc(OC)c(OC)c(OC)c2)C(C)C)cc1OC (centres undefined) | 1 (inactive)
34 | N[C@@H](CC(=O)O)C(=O)O | 0.9 (inactive)
35 | C[C@]12CCC(=O)C=C1CC[C@@H]1[C@@H]2CC[C@@]2(C)[C@H]1CC[C@]2(O)C(=O)CO | 1 (inactive)
36 | O=c1[nH]c(=O)n([C@H]2C[C@H](O)[C@@H](CO)O2)cc1Br | 1 (inactive)
37 | CC1=C(CC(=O)O)c2cc(F)ccc2/C1=C\c1ccc(S(C)(=O)=O)cc1 | 1 (inactive)
38 | CCN1CCc2nc(N)oc2CC1 | 1 (inactive)
39 | NC(=O)c1cn(Cc2c(F)cccc2F)nn1 | 1 (inactive)
40 | CSc1ccc(C(=O)c2[nH]c(=O)[nH]c2C)cc1 | 1.1 (inactive)
41 | NC(N)=NCCC[C@H](N)C(=O)O | 1 (inactive)
42 | C[N+](C)(C)CCOC(=O)CCC(=O)OCC[N+](C)(C)C | 1 (inactive)
43 | Cc1nc2c([nH]1)c(=O)n(C)c(=O)n2Cc1ccco1 | 1 (inactive)
44 | OCCN1CCN(CC/C=C2/c3ccccc3Sc3ccc(C(F)(F)F)cc32)CC1 | 1 (inactive)
45 | CC(C)(C)c1ccc(C(=O)CCCN2CCC(OC(c3ccccc3)c3ccccc3)CC2)cc1 | 1 (inactive)
46 | Nc1cc(=O)[nH]c(N)n1 | 1.1 (inactive)
47 | CC(=O)[C@@]1(O)CC[C@H]2[C@@H]3CCC4=CC(=O)CC[C@]4(C)[C@H]3CC[C@@]21C | 1 (inactive)
48 | COC(=O)C1=C(C)NC(C)=C(C(=O)OC(C)(C)CN(C)CCC(c2ccccc2)c2ccccc2)C1c1cccc([N+](=O)[O-])c1 (centres undefined) | 1 (inactive)
49 | CCC(=O)c1ccc2c(c1)N(CCCN(C)C)c1ccccc1S2 | 0.9 (inactive)
50 | OCCN1CCN(CCCN2c3ccccc3C=Cc3ccccc32)CC1 | 1 (inactive)
51 | CCNC(=O)N1CCN(CCCC(c2ccc(F)cc2)c2ccc(F)cc2)CC1 | 1 (inactive)
52 | C(=C\c1ccccc1)/CN1CCN(C(c2ccccc2)c2ccccc2)CC1 | 1 (inactive)
53 | COC(=O)[C@@H](N)Cc1ccc(O)c(O)c1 | 1 (inactive)
54 | O=C(O)CN(CCOCCOCCN(CC(=O)O)CC(=O)O)CC(=O)O | 1 (inactive)
55 | O=C(O)CP(=O)(O)O | 0.9 (inactive)
56 | N[C@@H](COP(=O)(O)O)C(=O)O | 1 (inactive)
57 | CCN(CC)CCCN(c1ccccc1)C1Cc2ccccc2C1 | 1 (inactive)
